Laboratory results taken from PubChem BioAssay (EPA / NIEHS).
The source made the active and inactive calls. The calls were made as follows: active = hit-call score of the fitted dose curve at least 0.9, where 1 is the maximum; inactive = score below 0.9.

Assay: APR_HepG2_p53Act_24hr: Apredica 24-hour HepG2 Assay for p53 Activation (AID 2282913);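 also: p53 protein immunofluorescence averaged per cell in HepG2 with Hoechst nuclei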
Details: high-content imaging, actives raise or lower the signal
In short: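 Read-out: Cy5 immunofluorescence for p53 in fixed, permeabilized HepG2, imaged by HCS with Hoechst-defined nuclei. Dosing was 24 hr at 0.39–200 uM in 0.5% DMSO. Curves were fitted bidirectionally relative to DMSO.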

Compound | AC50 | outcome
CCCCc1oc2ccccc2c1C(=O)c1cc(I)c(OCCN(CC)CC)c(I)c1 | 33.5 µM (active) | 
O=C(c1ccccc1)c1ccccc1 |  | inactive
O=C(CCCN1CCC(O)(c2ccc(Cl)cc2)CC1)c1ccc(F)cc1 | 98.3 µM (active) | 
CS(=O)(=O)c1ccc([C@@H](CC2CCCC2)C(=O)Nc2cnccn2)cc1Cl |  | inactive

Assay: APR_HepG2_CellCycleArrest_72hr: Apredica 72-hour HepG2 Assay for Cell Cycle Arrest (AID 2282914)
Details: high-content imaging, actives raise or lower the signal
In short: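 HepG2, 72 hr exposure, 10-point 0.39–200 uM, duplicate, 0.5% DMSO final. Fix 3.7% formaldehyde 30 min RT, Triton X-100 0.5%, Hoechst 33342 2 ug/mL. ArrayScan 20x, six fields/well; DNA content per nucleus; bidirectional fit vs DMSO.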

Compound | outcome | AC50
CCCCCCCCCCCCOS(=O)(=O)O | inactive | 
CCCCCCCCCCCCCCC | inactive | 
OCC(CO)(CBr)CBr | inactive | 
CCCCC(CC)C(=O)O (centres undefined) | inactive | 
CN(Cc1cnc2nc(N)nc(N)c2n1)c1ccc(C(=O)N[C@@H](CCC(=O)O)C(=O)O)cc1 | inactive | 
O=C1NS(=O)(=O)c2ccccc21 | inactive | 
Cc1[nH]nc2c1N=C(c1ccccc1Cl)c1cc([N+](=O)[O-])ccc1N2 |  | 0.279 µM (active)
CCCCC=O | inactive | 
N=C(N)c1ccc(OCCCCCOc2ccc(C(=N)N)cc2)cc1 |  | 4.81 µM (active)

Assay: APR_HepG2_CellLoss_72hr: Apredica 72-hour HepG2 Assay for Cell Loss (AID 2282915)
Details: high-content imaging
In short: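 Cell number comes from Hoechst 33342-labelled nuclei, imaged at 20x after 3.7% formaldehyde fixation. Dosing was 0.39–200 uM, ten concentrations in duplicate, 0.5% DMSO final, for 72 h. Bidirectional fit relative to DMSO baseline.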

Compound | outcome | AC50
CCCCCCCCCCCCOS(=O)(=O)O | inactive | 
CCCCCCCCCCCCCCC | inactive | 
CCCCc1oc2ccccc2c1C(=O)c1cc(I)c(OCCN(CC)CC)c(I)c1 |  | 17.2 µM (active)
O=C(c1ccccc1)c1ccccc1 | inactive | 
OCC(CO)(CBr)CBr | inactive | 
O=C(CCCN1CCC(O)(c2ccc(Cl)cc2)CC1)c1ccc(F)cc1 |  | 34.7 µM (active)
CCCCC(CC)C(=O)O (centres undefined) | inactive | 
CN(Cc1cnc2nc(N)nc(N)c2n1)c1ccc(C(=O)N[C@@H](CCC(=O)O)C(=O)O)cc1 | inactive | 
O=C1NS(=O)(=O)c2ccccc21 | inactive | 
Cc1[nH]nc2c1N=C(c1ccccc1Cl)c1cc([N+](=O)[O-])ccc1N2 |  | 1.49 µM (active)
CC(=O)Nc1ccc(O)cc1 | inactive | 
CN(C)CCOC(c1ccccc1)c1ccccc1 |  | 90.8 µM (active)
CCCCC=O | inactive | 
CS(=O)(=O)c1ccc([C@@H](CC2CCCC2)C(=O)Nc2cnccn2)cc1Cl | inactive | 
N=C(N)c1ccc(OCCCCCOc2ccc(C(=N)N)cc2)cc1 |  | 24.2 µM (active)

Assay: APR_HepG2_P-H2AX_72hr: Apredica 72-hour HepG2 Assay for H2AX Phosphorylation (AID 2282916);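 also: phospho-histone H2A.x immunostain intensity per cell marking DNA damage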
Details: imaging, actives raise or lower the signal
In short: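 Readout: phospho-H2A.x immunofluorescence (FITC secondary) plus Hoechst nuclear stain, high-content imaging at 20x, six fields/well. HepG2, 72 hr compound exposure, 0.39–200 uM, final DMSO 0.5% v/v. Gain or loss fitted relative to DMSO baseline.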

Compound | outcome | AC50
CCCCCCCCCCCCOS(=O)(=O)O | inactive | 
CCCCCCCCCCCCCCC | inactive | 
CCCCc1oc2ccccc2c1C(=O)c1cc(I)c(OCCN(CC)CC)c(I)c1 |  | 75.5 µM (active)
O=C(c1ccccc1)c1ccccc1 | inactive | 
OCC(CO)(CBr)CBr | inactive | 
O=C(CCCN1CCC(O)(c2ccc(Cl)cc2)CC1)c1ccc(F)cc1 |  | 33 µM (active)
CCCCC(CC)C(=O)O (centres undefined) | inactive | 
CN(Cc1cnc2nc(N)nc(N)c2n1)c1ccc(C(=O)N[C@@H](CCC(=O)O)C(=O)O)cc1 |  | 0.0391 µM (active)
O=C1NS(=O)(=O)c2ccccc21 | inactive | 
Cc1[nH]nc2c1N=C(c1ccccc1Cl)c1cc([N+](=O)[O-])ccc1N2 |  | 19.8 µM (active)
CC(=O)Nc1ccc(O)cc1 | inactive | 
CN(C)CCOC(c1ccccc1)c1ccccc1 |  | 114 µM (active)
CCCCC=O | inactive | 
CS(=O)(=O)c1ccc([C@@H](CC2CCCC2)C(=O)Nc2cnccn2)cc1Cl | inactive | 
N=C(N)c1ccc(OCCCCCOc2ccc(C(=N)N)cc2)cc1 |  | 25.1 µM (active)

Assay: APR_HepG2_MitoMembPot_72hr: Apredica 72-hour HepG2 Assay for Mitochondrial Membrane Potential (AID 2282917)
Details: imaging, actives raise or lower the signal
In short: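 Membrane potential read by MitoTracker Red CMXRos (250 nM, 30 min, pre-fixation) fluorescence imaging of HepG2 after 72 hr exposure. Ten concentrations, 0.39–200 uM, duplicate wells, 0.5% DMSO; fitted in both directions against DMSO baseline.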

Compound | outcome | AC50
CCCCCCCCCCCCOS(=O)(=O)O | inactive | 
CCCCCCCCCCCCCCC | inactive | 
CCCCc1oc2ccccc2c1C(=O)c1cc(I)c(OCCN(CC)CC)c(I)c1 | inactive | 
O=C(c1ccccc1)c1ccccc1 | inactive | 
O=C(CCCN1CCC(O)(c2ccc(Cl)cc2)CC1)c1ccc(F)cc1 |  | 51.7 µM (active)
CN(Cc1cnc2nc(N)nc(N)c2n1)c1ccc(C(=O)N[C@@H](CCC(=O)O)C(=O)O)cc1 |  | 19.8 µM (active)
O=C1NS(=O)(=O)c2ccccc21 | inactive | 
Cc1[nH]nc2c1N=C(c1ccccc1Cl)c1cc([N+](=O)[O-])ccc1N2 |  | 0.432 µM (active)
CC(=O)Nc1ccc(O)cc1 | inactive | 
CN(C)CCOC(c1ccccc1)c1ccccc1 | inactive | 
CCCCC=O | inactive | 
CS(=O)(=O)c1ccc([C@@H](CC2CCCC2)C(=O)Nc2cnccn2)cc1Cl | inactive | 
N=C(N)c1ccc(OCCCCCOc2ccc(C(=N)N)cc2)cc1 | inactive | 

Assay: APR_HepG2_MitoticArrest_72hr: Apredica 72-hour HepG2 Assay for Mitotic Arrest (AID 2282918)
Details: high-content imaging, actives raise or lower the signal
In short: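 HepG2, 72 hr exposure, 0.39–200 uM in duplicate, 0.5% v/v DMSO final. Formaldehyde-fixed, Triton-permeabilized, anti-phospho-histone H3/FITC plus Hoechst. ArrayScan imaging at 20x; curves fit bidirectionally against DMSO baseline.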

Compound | outcome | AC50
CCCCCCCCCCCCOS(=O)(=O)O | inactive | 
CCCCCCCCCCCCCCC | inactive | 
CCCCc1oc2ccccc2c1C(=O)c1cc(I)c(OCCN(CC)CC)c(I)c1 |  | 8.51 µM (active)
O=C(c1ccccc1)c1ccccc1 | inactive | 
O=C(CCCN1CCC(O)(c2ccc(Cl)cc2)CC1)c1ccc(F)cc1 |  | 19.8 µM (active)
CN(Cc1cnc2nc(N)nc(N)c2n1)c1ccc(C(=O)N[C@@H](CCC(=O)O)C(=O)O)cc1 | inactive | 
O=C1NS(=O)(=O)c2ccccc21 | inactive | 
Cc1[nH]nc2c1N=C(c1ccccc1Cl)c1cc([N+](=O)[O-])ccc1N2 |  | 28.8 µM (active)
CC(=O)Nc1ccc(O)cc1 | inactive | 
CN(C)CCOC(c1ccccc1)c1ccccc1 |  | 111 µM (active)
CCCCC=O | inactive | 
CS(=O)(=O)c1ccc([C@@H](CC2CCCC2)C(=O)Nc2cnccn2)cc1Cl | inactive | 
N=C(N)c1ccc(OCCCCCOc2ccc(C(=N)N)cc2)cc1 |  | 21.6 µM (active)
